The results in this text go back to PubChem BioAssay (EPA / NIEHS).

The term AC50 denotes the concentration giving half of the maximal activity seen.

The source made the active and inactive calls. How the source made its calls: active means hit-call score of the fitted dose curve at least 0.9, where 1 is the maximum; inactive means score below 0.9.

Sequence of Hypoxia-inducible factor 1-alpha (Homo sapiens) (Q16665 whole entry, looked up): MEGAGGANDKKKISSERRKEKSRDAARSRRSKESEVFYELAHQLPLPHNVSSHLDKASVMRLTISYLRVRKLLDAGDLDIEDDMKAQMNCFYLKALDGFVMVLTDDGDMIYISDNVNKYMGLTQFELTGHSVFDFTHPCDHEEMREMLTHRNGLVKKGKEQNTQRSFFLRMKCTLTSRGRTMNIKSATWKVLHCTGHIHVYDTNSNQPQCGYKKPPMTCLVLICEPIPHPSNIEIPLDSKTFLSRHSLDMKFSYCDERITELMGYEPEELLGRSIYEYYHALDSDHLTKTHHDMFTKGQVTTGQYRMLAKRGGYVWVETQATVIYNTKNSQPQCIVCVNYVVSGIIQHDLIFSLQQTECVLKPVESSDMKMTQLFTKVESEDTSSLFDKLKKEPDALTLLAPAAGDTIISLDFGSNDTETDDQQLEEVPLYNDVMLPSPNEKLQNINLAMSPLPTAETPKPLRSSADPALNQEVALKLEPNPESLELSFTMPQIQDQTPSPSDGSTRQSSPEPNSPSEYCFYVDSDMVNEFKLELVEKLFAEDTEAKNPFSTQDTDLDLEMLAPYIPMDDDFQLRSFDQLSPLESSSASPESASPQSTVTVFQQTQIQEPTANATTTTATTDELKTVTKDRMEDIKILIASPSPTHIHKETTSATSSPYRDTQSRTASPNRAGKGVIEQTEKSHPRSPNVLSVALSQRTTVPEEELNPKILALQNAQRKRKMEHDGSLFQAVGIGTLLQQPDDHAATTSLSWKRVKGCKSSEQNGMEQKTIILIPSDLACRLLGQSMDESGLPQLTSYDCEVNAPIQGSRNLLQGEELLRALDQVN

Read-out in one test: Hypoxia-inducible factor 1-alpha (Homo sapiens) (UniProt Q16665)
Nature of the test: LTEA_HepaRG_HIF1A: Life Technologies and Expression Analysis (LTEA) Assay for Hypoxia-inducible factor 1 (HIF1A) Trancription factor using HepaRG (AID 2283503).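 Further: HIF1A transcript by TaqMan qRT-PCR normalized to ACTB GAPDH and POLR2A.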 The conditions noted are these: mRNA level, 48 h; actives raise or lower the signal. In outline:
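HepaRG, 48 h exposure, 8-pt half-log series from 100 uM, 0.5% DMSO vehicle, duplicates. Readout: HIF1A transcript by qRT-PCR (Fluidigm array), housekeeping-normalised. Bidirectional curve fit vs DMSO baseline.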
As for `O=C(O)Cc1cc(I)c(Oc2cc(I)c(O)c(I)c2)c(I)c1`, the concentration at half-maximal activity (AC50) is 21.5 µM (active).

`CC(=O)CC(C)(C)O`: the call was inactive.

With `CCN(CC)CCNc1ccc(CNC=O)c2sc3ccc(OC)cc3c(=O)c12`, the AC50 was 75.5 µM (active).

With `OC1CCC(C2CCCCC2)CC1` (configuration not stated), the molecule was called inactive.

In the case of `CN(C)C=O`, the call was inactive.

With `NC(=O)N(O)[C@@H]1C=C[C@H](Oc2cccc(Oc3ccc(F)cc3)c2)C1`, the AC50 is 78.7 µM (active).

Regarding `CC[C@H](C)[C@@H](C(=O)O)n1sc2ccccc2c1=O`, the AC50 was 0.372 µM (active).

Read-out in a further test: 3-Hydroxy-3-Methylglutaryl-CoA Synthase 2 (HMGCS2), HMGCS2 (gene 3158)
Kind of test: LTEA_HepaRG_HMGCS2: Life Technologies and Expression Analysis (LTEA) Assay for 3-Hydroxy-3-Methylglutaryl-CoA Synthase 2 (HMGCS2) using HepaRG (AID 2283504). Particulars: mRNA level, 48 h; actives raise or lower the signal. Put shortly: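 HepaRG, plated 48 h then switched to serum-free induction media; cmpd 8-pt, max 100 uM, 1/2-log, 0.5% DMSO, n=2, 48 h. HMGCS2 mRNA by Fluidigm TaqMan qRT-PCR, ACTB/GAPDH/POLR2A norm; bidirectional fit vs DMSO.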
Take `CC(C)(C)c1cc(C(C)(C)C)c(O)c(C(C)(C)C)c1`: the concentration at half-maximal activity (AC50) is 21 µM (active).

Consider `Cc1cc(C)c(O)c(C)c1`, for which the outcome was inactive.

Regarding `CCCCC(CC)COC(=O)CCCCC(=O)OCc1ccccc1` (configuration not stated), the molecule was classed as inactive.

As to `c1ccc2c(c1)ccc1ccccc12`, the molecule was classed as inactive.

`CCCCCCCCOC(=O)CCCCCCCCC(=O)OCCCCCCCC`: the call was inactive.

`CC(C)(C)c1ccc(O)c(C(C)(C)C)c1`: the molecule was called inactive.

With `O=C(OCCOCCOC(=O)c1ccccc1)c1ccccc1`, the result was inactive.

Take `CCCOc1sc(C(=O)N2CCC(c3cc(CN)ccc3F)CC2)c(C)c1Br`: the molecule was classed as inactive.

As to `CCc1nn(C2CCCCC2)c2cc(C3(C#N)CCC(C(=O)O)CC3)ccc12` (configuration not stated), the AC50 is 81.8 µM (active).

As to `COCC(C)OCC(C)O` (configuration not stated), the outcome was inactive.

Regarding `CC(C)(C)CC(C)(C)c1ccc(O)c(-n2nc3ccccc3n2)c1`, the AC50 is 50 µM (active).

Take `CC(O)CO` (configuration not stated): the result was inactive.

As for `COc1ccc([N+](=O)[O-])cc1N`, the molecule was called inactive.

As to `CCCCCCCCCCCCN1CCCC1=O`, the molecule was called inactive.

Regarding `OCCC(F)(F)C(F)(F)C(F)(F)C(F)(F)C(F)(F)C(F)(F)F`, the call was inactive.
